# Source: the supplement of paper PMC6607015
# Counter-ions that a name gives are not always drawn.
# Legend:
# Settings in all cases: compound concentration in added solution (µM; 5 µl added to 20 µl cells): 10; 18 h
# [1] = test system: A431; assay: LBPA endosome anti-LBPA integrated intensity (sum per cell), Z-score; higher = more LBPA staining
# Summary of the method: (§1)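 HeLa MZ or A431 cells (3,500/well in 20 µl) were seeded onto 5 µl of 10 µM compound solution in duplicate 384-well imaging plates, incubated 18 h, then fixed in 4% PFA. Cells were stained with 6C4 anti-LBPA antibody, filipin, propidium iodide and CellTracker green, and four 20× images were taken per well. MetaXpress segmentation gave per-cell integrated LBPA or filipin intensity, either whole-cell or within LBPA endosomes. Values are Z-scores normalised in AcuityXpress.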
# [2] = test system: HeLa MZ; assay: as above
# Summary of the method: as §1
# [3] = test system: A431; assay: whole-cell filipin (free cholesterol) integrated intensity, Z-score; higher = more cholesterol staining
# Summary of the method: as §1
# [4] = test system: HeLa MZ; assay: as above
# Summary of the method: as §1
# [5] = test system: A431; assay: filipin (cholesterol) integrated intensity within LBPA endosomes, Z-score; higher = more cholesterol in LBPA endosomes
# Summary of the method: as §1
# [6] = test system: HeLa MZ; assay: as above
# Summary of the method: as §1
Structure (SMILES),LBPA endosome anti-LBPA integrated intensity (z-score) [1],LBPA endosome anti-LBPA integrated intensity (z-score) [2],whole-cell filipin (z-score) [3],whole-cell filipin (z-score) [4],filipin (z-score) [5],filipin (z-score) [6]
CCN1CCN(C(=O)N[C@@H](C(=O)N[C@@H]2C(=O)N3[C@@H]2SC(C)(C)[C@@H]3C(=O)O)c2ccccc2)C(=O)C1=O [Piperacillin sodium salt],-0.232,-0.383,-0.0934,-0.425,-0.285,-0.478
NC(=O)N1c2ccccc2CC(=O)c2ccccc21 [Oxcarbazepine],-0.669,-1.06,-0.767,-1.13,-0.582,-0.729
C=CCN1CCCC1CNC(=O)c1cc2nn[nH]c2cc1OC (stereo unspecified) [Alizapride HCl],-0.413,0.636,-0.622,-0.69,-0.538,-0.182
CC(C(=O)O)c1ccc2c(c1)[nH]c1ccc(Cl)cc12 (stereo unspecified) [Carprofen],-0.569,-1.21,-0.098,-0.307,-0.398,-0.538
CC(CN(C)C)CN1c2ccccc2CCc2ccccc21 (stereo unspecified) [Trimipramine maleate salt],2.39,1.13,1.92,0.599,2.57,1.53
Oc1ccc(OCc2ccccc2)cc1 [Monobenzone],-0.343,2.16,2.23,2.56,-0.548,-0.736
CC(C)(C)NC[C@H](O)COc1ccccc1C1CCCC1 [Penbutolol sulfate],1.31,0.815,1.46,0.313,1.3,0.914
N/C(=N\C(=O)c1nc(Cl)c(N)nc1N)NCc1ccccc1 [Benzamil hydrochloride],0.224,1.13,0.167,0.672,-0.0522,0.566
O=C(O[C@@H]1C[C@@H]2C[C@H]3C[C@H](C1)N2CC3=O)c1c[nH]c2ccccc12 [Dolasetron mesilate],-0.534,-0.27,-0.669,0.0841,-0.498,-0.224
CC1(C)O[C@@H]2[C@@H](CO[C@@]3(COS(N)(=O)=O)OC(C)(C)O[C@@H]23)O1 [Topiramate],-0.482,-0.13,-0.0917,-0.317,-0.419,-0.514
OCCN1CCN(CCCN2c3ccccc3Sc3ccc(Cl)cc32)CC1 [Perphenazine],3.24,0.966,-0.472,-0.434,2.14,2.73
CCSc1ccc2c(c1)N(CCCN1CCN(C)CC1)c1ccccc1S2 [Thiethylperazine dimalate],3.37,1.8,-0.311,-0.392,1.25,1.79
Cc1noc(NS(=O)(=O)c2ccc(N)cc2)c1C [Sulfisoxazole],-0.641,-0.742,-0.79,-0.499,-0.574,-0.486
Cc1cc(NS(=O)(=O)c2ccc(N)cc2)no1 [Sulfamethoxazole],-0.371,-0.141,-0.446,-0.158,-0.446,-0.3
NC1CCN(c2c(F)cc3c(=O)c(C(=O)O)cn(C4CC4)c3c2Cl)C1 (stereo unspecified) [Clinafloxacin],-0.36,0.512,-0.328,-0.333,-0.437,-0.286
Cc1ccc(-c2cc(C(F)(F)F)nn2-c2ccc(S(N)(=O)=O)cc2)cc1 [Celecoxib],-0.0813,0.702,0.406,0.113,-0.205,-0.22
CN(CCCCCCCCCCN(C)C(=O)Oc1cccc([N+](C)(C)C)c1)C(=O)Oc1cccc([N+](C)(C)C)c1 [Demecarium bromide],-0.223,-0.152,-0.139,-0.617,-0.179,-0.595
C[C@@](Cc1ccc(O)c(O)c1)(NN)C(=O)O [Carbidopa],-0.613,-0.537,-0.771,-0.705,-0.551,-0.634
CN(C)CCN1C(=O)c2ccccc2N(C)c2ccccc21 [Dibenzepine hydrochloride],-0.357,0.481,-0.676,-0.7,-0.373,0.00611
COc1cc2nc(N3CCN(C(=O)C4CCCO4)CC3)nc(N)c2cc1OC (stereo unspecified) [Terazosin hydrochloride],-0.178,0.906,-0.323,-0.357,-0.379,0.00198
CC(=O)[C@H]1CC[C@H]2[C@@H]3C[C@H](C)C4=CC(=O)CC[C@]4(C)[C@H]3[C@@H](O)C[C@]12C [Medrysone],1.76,1,0.12,0.163,0.432,0.0722
Cc1ncc([N+](=O)[O-])n1CCO [Metronidazole],-0.639,-1.28,-1.11,-0.583,-0.459,-0.544
Nc1nc(=O)[nH]cc1F [Flucytosine],-0.468,-0.721,-0.313,-0.0984,-0.463,-0.623

Structure (SMILES),LBPA endosome anti-LBPA integrated intensity (z-score) [1],LBPA endosome anti-LBPA integrated intensity (z-score) [2],whole-cell filipin (z-score) [3],whole-cell filipin (z-score) [4],filipin (z-score) [5],filipin (z-score) [6]
CC(=O)[C@H]1CC[C@H]2[C@@H]3CCC4=CC(=O)CC[C@]4(C)[C@H]3CC[C@]12C [Progesterone],2.4,0.628,1.62,0.873,2.26,0.759
C[C@]12CC[C@@H]3c4ccc(O)cc4C[C@@H](CCCCCCCCC[S+]([O-])CCCC(F)(F)C(F)(F)F)[C@H]3[C@@H]1CC[C@@H]2O (stereo partly specified) [Fulvestrant],1.44,1.71,1.52,1.48,1.64,2.16
Nc1cc(N2CCCCC2)nc(N)[n+]1[O-] [Minoxidil],-0.316,-0.257,-0.274,0.345,-0.426,-0.263
CN(C)CCCN1c2ccccc2Sc2ccc(Cl)cc21 [Chlorpromazine hydrochloride],3.29,1.39,0.659,0.0307,2.35,1.67
Nc1nc(O)c2ncn(CCC(CO)CO)c2n1 [Penciclovir],-0.596,-1.08,-0.223,0.234,-0.512,-0.438
CCN1C(=O)NC(c2ccccc2)C1=O (stereo unspecified) [Ethotoin],-0.277,-0.178,-0.136,-0.484,-0.353,-0.513
C=C1c2cccc(O)c2C(=O)C2=C(O)[C@]3(O)C(=O)C(C(N)=O)=C(O)[C@@H](N(C)C)[C@@H]3[C@@H](O)[C@H]12 [Methacycline hydrochloride],-0.461,-0.934,0.119,-0.217,-0.402,-0.642
N=C(N)c1ccc(OCCCCCOc2ccc(C(=N)N)cc2)cc1 [Pentamidine isethionate],-0.319,-1.47,-0.429,-0.57,-0.313,-0.712
CN1CCN(C2=Nc3ccccc3Oc3ccc(Cl)cc32)CC1 [Loxapine succinate],0.352,1.12,0.0252,-0.743,0.0734,-0.11
O=C(O)c1cn(C2CC2)c2cc(N3CCNCC3)c(F)cc2c1=O [Ciprofloxacin hydrochloride hydrate],-0.633,-0.847,-0.925,-0.971,-0.579,-0.519
CO[C@@H]1[C@@H](OC(N)=O)[C@@H](O)[C@H](Oc2ccc3c(O)c(NC(=O)c4ccc(O)c(CC=C(C)C)c4)c(=O)oc3c2C)OC1(C)C [Novobiocin sodium salt],-0.507,-0.477,-0.352,-0.602,-0.469,-0.462
COC(=O)C1=C(C)NC(C)=C(C(=O)OCCN(C)Cc2ccccc2)C1c1cccc([N+](=O)[O-])c1 (stereo unspecified) [Nicardipine hydrochloride],1.9,0.904,1.24,-0.142,1.79,0.881
CN(C)CCCN1c2ccccc2CCc2ccccc21 [Imipramine hydrochloride],0.746,0.11,0.885,-0.699,1.08,0.828
CCOC(=O)C(C)(C)Oc1ccc(Cl)cc1 [Clofibrate],-0.34,-0.523,-0.116,-0.429,-0.352,-0.657
CCOC(=O)n1ccn(C)c1=S [Carbimazole],-0.395,0.106,-0.405,-0.308,-0.513,-0.531
Cn1cnc2c1c(=O)[nH]c(=O)n2C [Theobromine],-0.566,-1.37,-0.361,-0.586,-0.492,-0.483
COc1ccc(CCN(C)CCCC(C#N)(c2ccc(OC)c(OC)c2)C(C)C)cc1OC (stereo unspecified) [Verapamil hydrochloride],2.51,2.93,2.24,0.413,2.46,1.49
CC1(C)O[C@@H]2C[C@H]3[C@@H]4C[C@H](F)C5=CC(=O)C=C[C@]5(C)[C@@]4(F)[C@@H](O)C[C@]3(C)[C@]2(C(=O)CO)O1 [Fluocinolone acetonide],-0.172,-0.371,0.258,0.13,-0.163,-0.367
Clc1ccc2c(c1)CCc1cccnc1C2=C1CCNCC1 [Desloratadine],3.93,2.5,1.63,0.223,2.69,2.81
CCOc1ccc2ccccc2c1C(=O)N[C@@H]1C(=O)N2[C@@H]1SC(C)(C)[C@@H]2C(=O)O [Nafcillin sodium salt monohydrate],-0.558,-0.117,-0.348,-0.195,-0.443,-0.476
CC(=O)/N=c1/sc(S(N)(=O)=O)nn1C [Methazolamide],-0.623,-1.23,-0.758,-0.523,-0.506,-0.535
CC(C)Cc1ccc([C@H](C)C(=O)O)cc1 [S-(+)-ibuprofen],-0.498,-0.256,-0.555,-0.301,-0.443,-0.51
CC(=O)OCC(=O)[C@@]1(O)CC[C@H]2[C@@H]3CCC4=CC(=O)CC[C@]4(C)[C@@]3(F)[C@@H](O)C[C@@]21C [Fludrocortisone acetate],-0.127,-0.216,-0.382,-0.957,-0.321,-0.564
